# The list is not random: actives were taken first. Their share in the collection is about 19%.
# IL-1B inflam inh: blocks inflammasome-driven IL-1 beta release; THP-1 LPS/ATP IL-1B secretion, AlphaLISA, 16 h; stronger effect = lower value; activity change, % at 57.5 µM; 360,000 tested, 4.7% active; AID 743279; in the data active = activity change below about -50%; inconclusive = mostly about -30% to -49%
#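 THP-1 cells pretreated 1 hr with compounds (up to 57.5 uM final), then stimulated with LPS (250 ng/mL final) plus ATP (1.25 mM final); secreted IL-1B measured by AlphaLISA after 16 hr, decreased signal indicating inhibition.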
# ELG1 repair inh: inhibitors of ELG1-dependent DNA repair in HEK293T cells; HEK293T ELG1-luciferase reporter, luminescence, 16 h; DNA damage induced by 5-fluorouridine; 330,000 tested, 2.3% active; Potency, µM (series often up to 46.1 µM), without a hit: at the top dose activity change, negative = inhibition, hits mostly inhibitors; note: potency is the fitted concentration of half-maximal effect; nearly all actives have a fitted effect of over 55% in size
#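 Overnight (16 hr) co-exposure of 2,000 cells/well to 5-fluorouridine and compound at 37 °C preceded detection. Luciferase was quantified via ONE-Glo luminescence; loss of signal denotes inhibition.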
# DT40 TDP1 no CPT: qHTS for Inhibitors of human tyrosyl-DNA phosphodiesterase 1 (TDP1): qHTS in cells in absence of CPT; DT40 Tdp1-/- hTDP1 cells, no CPT, ATP luminescence, 48 h; Potency, µM (top dose mostly 46.2 µM), for the others: at the highest dose activity change, negative = growth inhibition, hits mostly inhibitors; 420,000 tested, 15% active; AID 686978, 2013; note: potency is the fitted concentration of half-maximal effect; nearly all actives have a fitted effect of over 55% in size
#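 Chicken DT40 Tdp1-/- cells complemented with human TDP1, screened without camptothecin (DMSO vehicle only), 400 cells/well. Compounds pin-transferred, cells incubated at 37 °C for at least 48 hr. Growth read as ATP-dependent luminescence (CellTiter-Glo, 30 min at RT).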
# Giardia kill: Giardia lamblia killing | 340,000 tested, 0.15% active | activity change, % at 7.66 µM, hits read low | Giardia lamblia trophozoite viability | AID 540267; in the data active = activity change below about -80%; inconclusive = between about -30% and that limit;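 note: parasites exposed to compound for two days anaerobically before the ATP read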
#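 Trophozoite viability was measured as ATP-dependent luminescence, read 15-30 min after reagent addition. Before that, parasites at 100 cells/well were exposed to compounds for 48 h, anaerobically, at 37 deg C.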
# TDP1 cell CPT: growth inhibition of DT40 Tdp1-/-;hTDP1 cells with camptothecin (screen for TDP1 inhibitors) | chicken DT40 Tdp1-/-;hTDP1 cells + 20 nM CPT, ATP luminescence, 48 h | Potency, µM (top dose mostly 46.2 µM), without a hit: top-dose activity change, negative = growth inhibition, actives largely listed as inhibitors | 420,000 tested, 12% active | AID 686979; note: potency is the fitted concentration of half-maximal effect; nearly all actives have a fitted effect of over 55% in size
#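 Chicken DT40 Tdp1-/- cells stably complemented with human TDP1 were seeded at 400 cells/well in medium containing 20 nM camptothecin, exposed to pin-transferred compounds, and grown at 37 °C for at least 48 hr. Viability was read as ATP luminescence.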
# TDP1 block: blocks human tyrosyl-DNA phosphodiesterase 1; Potency, µM (titrated, usually from 130 µM), for the others: at the highest dose activity change, negative = inhibition, hits mostly inhibitors; 350,000 tested, 0.28% active; Q9NUW8; recombinant TDP1, AlphaScreen DNA substrate cleavage; note: potency is the fitted concentration of half-maximal effect; nearly all actives have a fitted effect of over 40% in size
# Target sequence (Q9NUW8 whole entry, looked up): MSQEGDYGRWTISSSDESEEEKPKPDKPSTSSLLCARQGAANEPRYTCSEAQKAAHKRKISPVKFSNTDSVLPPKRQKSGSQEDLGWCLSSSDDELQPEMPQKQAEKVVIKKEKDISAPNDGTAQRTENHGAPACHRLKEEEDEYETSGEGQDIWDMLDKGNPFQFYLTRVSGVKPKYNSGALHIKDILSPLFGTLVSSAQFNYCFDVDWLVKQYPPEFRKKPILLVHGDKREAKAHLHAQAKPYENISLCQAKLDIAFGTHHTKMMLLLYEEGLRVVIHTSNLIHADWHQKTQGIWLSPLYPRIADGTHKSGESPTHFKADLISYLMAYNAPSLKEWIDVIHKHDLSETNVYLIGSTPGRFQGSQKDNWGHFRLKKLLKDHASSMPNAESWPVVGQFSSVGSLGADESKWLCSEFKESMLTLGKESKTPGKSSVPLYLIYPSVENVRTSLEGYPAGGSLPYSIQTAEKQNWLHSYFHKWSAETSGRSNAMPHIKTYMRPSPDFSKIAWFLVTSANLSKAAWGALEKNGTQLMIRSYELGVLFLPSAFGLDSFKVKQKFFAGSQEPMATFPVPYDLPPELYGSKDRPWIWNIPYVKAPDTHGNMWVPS
#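 Tdp1 1 nM final; 15 min RT w/ cpd; substrate 15 nM, 5 min; beads 10 ug/ml, 10 min; AlphaScreen read. Neg ctrl: no enzyme.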
# The depositor's hits bear a star; ? = inconclusive; nt = no result shown; [ ] = dose if it differs, or a comment. Unless noted, calls come from the whole dose curve; as a rule, active = well fitted curve in the direction sought with a large enough effect; inconclusive = small, poorly fitted or top-dose-only effect, or another doubt; inactive = no such curve, though single readings can be large; an effect the other way counts as inactive or inconclusive. % is set by controls: 0 for no effect and ±100 for the full control effect.
SMILES,IL-1B inflam inh,ELG1 repair inh,DT40 TDP1 no CPT,Giardia kill,TDP1 cell CPT,TDP1 block
Cn1cc(S(=O)(=O)N2CCCCC2)cc1C(=O)NCc1ccc(Cl)cc1,nt,nt,?,-22,18µM*,-7%
Cc1nn(Cc2ccccc2)c(Cl)c1/C=C1\NC(=S)NC1=O,-64*,?,4%,-1,?,-1%
COc1cc(CNC(=O)c2cc(-c3cc(F)ccc3OC(C)C)n[nH]2)cc(OC)c1,?,nt,?,nt,16µM*,nt
CSc1nsc(SC)c1C(=O)N1CCN(S(=O)(=O)c2ccc(C)cc2)C1C(C)C (stereo unspecified),13,18µM*,?,13,?,-1%[56.1 µM]
CCC(=O)c1cn(CC(=O)Nc2ccc(OC)cc2)c2ccccc12,4,-3%,?,-8,-14%,nt
COc1ccc(/C=C2\CCC/C(=C\C=N\N(C)C)C2=O)cc1,-59*,11%,?,-6,?,9%
O=C(CCl)N1c2ccccc2Oc2ccc3ccccc3c21,?,nt,1.5µM*,3,5.2µM*,nt
COc1cc(NC(=O)NC(C)c2c(-n3cccc3)sc3c2CCCC3)cc(OC)c1OC (stereo unspecified),nt,nt,?,nt,?,3%
C=CC(C)Sc1nc2c(c(=O)n(C)c(=O)n2C)n1Cc1ccccc1Cl (stereo unspecified),24,?,?,1,?,1%
CN(C)CCNc1cc(N2CCN(C)CC2)ncn1,nt,nt,4%,nt,11%,nt
CN1CCC(=NOc2ccc([N+](=O)[O-])cc2)CC1,-23,?,-30%,?,-9%,-3%
OCCCNc1nc(-c2ccc(Cl)cc2)nc2ccccc12,-9,-22%,?,-13,-18%,nt
O=C(COC(=O)c1ccccc1O)NCC1COc2ccccc2O1 (stereo unspecified),0,-3%,?,-14,-8%,-3%[56.1 µM]
CNS(=O)(=O)c1cc(NC(=O)CCNC(=O)c2ccco2)ccc1C,9,-6%,6%,-13,-12%,11%
CC1CCCN(CC(O)CN2CCN(CC(O)CN3CCCC(C)C3)C(C)C2)C1 (stereo unspecified),4,nt,-12%,-13,4%,nt
Cc1cc(C)n(Cc2ccc(C(=O)N/N=C/c3ccc(-c4ccc([N+](=O)[O-])cc4)o3)o2)n1,-1,?,10µM*,4,?,nt
COc1ccc(C(CNC(=O)COc2ccc(Cl)c(C)c2)N2CCOCC2)cc1 (stereo unspecified),nt,nt,?,nt,21µM*,-3%
CN(C)c1ccc(/C=N/NC(=O)C2COc3ccccc3O2)o1 (stereo unspecified),25,-8%,-14%,24,?,0%
CCN(CC)c1ccc(C(=O)Nc2ccccc2)cc1[N+](=O)[O-],-96*,?,?,4,-6%,8%
COc1cc(N=c2ssnc2Cl)cc(OC)c1,?,-24%,13µM*,18,10µM*,-2%
O=C(N/N=C/c1ccc(O)c(O)c1)NC12CC3CC(CC(C3)C1)C2,-82*,-4%,15µM*,-21,12µM*,nt
COc1cc2ccccc2cc1C(=O)NCC(c1cccs1)N(C)C (stereo unspecified),-76*,?,16µM*,-16,?,5%
CC(C)OCCCNc1sc(S(=O)(=O)c2ccccc2)nc1S(=O)(=O)c1ccc(Cl)cc1,nt,nt,18µM*,nt,?,-5%
O/N=C/c1cn(-c2ccccc2)nc1-c1cccnc1,?,15%,4%,4,5%,5%
C(=N\N=C\c1ccncc1)/c1ccncc1,3,6%,-25%,?,-21%,-3%
SMILES,IL-1B inflam inh,ELG1 repair inh,DT40 TDP1 no CPT,Giardia kill,TDP1 cell CPT,TDP1 block
CCCCN1CC(c2nc3ccccc3n2CCCCOc2cc(C)ccc2C)CC1=O (stereo unspecified),nt,nt,8.2µM*,nt,16µM*,9%
COc1ccc(OCC(O)CNCCOc2ccccc2OC)c(C(C)(C)C)c1 (stereo unspecified),-73*,?,9.2µM*,13,10µM*,nt
CC(C)N(C(=O)COC(=O)c1cccc(S(=O)(=O)N2CC3(C)CC2CC(C)(C)C3)c1)C(C)C (stereo unspecified),-17,-1%,?,-22,23µM*,2%
COc1cccc(Cn2c(=O)c(C)nc3cnc(OCc4ccccc4)nc32)c1,nt,nt,18µM*,nt,-23%,nt
COC(=O)[C@@]1(Cc2ccc(F)cc2)[C@H]2c3cc(C(=O)N4CCCC4)n(Cc4cc(C)n(C)n4)c3C[C@H]2CN1C(=O)c1ccccc1,-7,nt,16µM*,nt,21µM*,9%
S=c1[nH]nc(-c2cccs2)n1/N=C/c1cn(-c2ccccc2)nc1-c1ccccc1,41,?,?,-9,0%,nt
COc1ccc(-c2cc3c(nn2)-c2ccccc2C3=O)cc1,23,?,16µM*,?,26µM*,0%
Cc1ccc(F)cc1NC(=O)c1cnccn1,0,-6%,-7%,5,-28%,2%
CCCCCC(=O)Nc1ccc(S(=O)(=O)Nc2nccc(C)n2)cc1,20,5%,-4%,-13,-7%,-1%
c1ccc(CCC2CCCCN2Cc2nc(-c3ccc4c(c3)OCO4)no2)nc1 (stereo unspecified),-28,?,21µM*,4,16µM*,nt
CC(=O)N1CCN(S(=O)(=O)c2ccc(C)cc2)C1C (stereo unspecified),9,0%,-28%,-2,3%,nt
O=c1c2oc3ccccc3c2n(Cc2ccccc2)c(=O)n1Cc1ccc2c(c1)OCO2,nt,nt,?,nt,?,5%
COc1ccc(C2Nc3ccccc3C(=O)N2Cc2ccccc2C)cc1COc1ccc(NC(C)=O)cc1 (stereo unspecified),nt,nt,nt,nt,nt,-2%
CC(C)c1nc2sc3ccccc3c(=O)c2c(=O)n1Cc1ccccc1,61,?,15µM*,-10,16µM*,6%
COc1ccc(OCCn2c(N)nc3ccccc32)cc1,-21,5%,23µM*,4,?,nt
CC(C)c1ccc(NC(=O)c2cc(S(=O)(=O)NCC3COc4ccccc4O3)ccc2F)cc1 (stereo unspecified),-69*,?,18µM*,-13,23µM*,3%
N#Cc1ccc(COC(=O)c2cnc(Cl)c(Cl)c2)cc1,-88*,?,-19%,23,17%,nt
CC(=O)c1cccc(S(=O)(=O)NCCc2csc3nc(-c4ccc(F)cc4)nn23)c1,nt,nt,?,nt,?,0%
CCOC(=O)N1CCN(C(=O)Cc2ccc(-n3c(=O)[nH]c4ccccc4c3=O)cc2)CC1,-1,-1%,-9%,-2,-1%,7%

# Source: PubChem BioAssay (National Center for Advancing Translational Sciences (NCATS))
